The list is not random: actives were taken first. Their share in the collection is about 3.5%.
CHRM1 antagonist – antagonists of human M1 muscarinic receptor | P11229 | CHO-K1 hM1, Fluo-8 calcium fluorescence, ACh EC80 antagonist | inhibition, % at 3 µM | 360,000 tested, 1.3% active | AID 588852;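 active means percent inhibition above its own plate's cutoff, namely the mean of that plate's compound wells plus 3 SD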;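 further: peak over basal fluorescence ratio during 140 s after agonist addition; 0% = ACh EC80 plus DMSO and 100% = DMSO alone without agonist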
Target sequence (P11229 whole entry, looked up): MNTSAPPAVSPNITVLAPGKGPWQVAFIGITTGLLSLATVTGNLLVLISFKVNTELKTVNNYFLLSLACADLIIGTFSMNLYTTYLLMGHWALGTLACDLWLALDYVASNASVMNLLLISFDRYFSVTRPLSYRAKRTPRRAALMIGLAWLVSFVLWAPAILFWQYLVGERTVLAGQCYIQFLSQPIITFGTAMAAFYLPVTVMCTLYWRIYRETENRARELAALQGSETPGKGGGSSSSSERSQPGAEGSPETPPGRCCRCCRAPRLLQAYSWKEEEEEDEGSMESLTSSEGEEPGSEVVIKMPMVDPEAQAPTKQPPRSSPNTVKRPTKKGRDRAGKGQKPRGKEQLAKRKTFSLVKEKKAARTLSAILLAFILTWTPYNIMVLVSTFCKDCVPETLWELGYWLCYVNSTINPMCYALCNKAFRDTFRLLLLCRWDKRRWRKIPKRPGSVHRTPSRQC
CHRM1 agonist – agonists of human M1 muscarinic receptor; activation, % at 3 µM; 360,000 tested, 0.33% active; P11229; CHO-K1 hM1, Fluo-8 calcium fluorescence, agonist mode; 0% DMSO, 100% acetylcholine EC100;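 active means activation above the run's mean compound activation plus 3 SD, cut at about 16% in these data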;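 further: peak over basal fluorescence ratio within a 140 s kinetic read after compound addition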
CHRM1 PAM – human CHRM1 positive allosteric modulation. P11229. CHO-K1 hM1, Fluo-8 calcium fluorescence, ACh EC20; 0% = ACh EC20, 100% = maximal ACh. activation, % at 3 µM. 360,000 tested, 0.088% active; in the data active means activation above about 19%, passing the limit was not always enough
ATG4B inh – ATG4B (human) cysteine protease inhibition | ATG4B cleavage of LC3-PLA2, NBD-HPC fluorescence, 1 h | inhibition, % at 8.33 µM | 340,000 tested, 0.51% active; in the data active means inhibition above about 40%
Myeloid diff MLP – myeloid differentiation induction; ER-HoxA9 myeloid progenitors, lysozyme-GFP differentiation, flow cytometry; calls only at 10 µM; 360,000 tested, 1% active;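 active means normalized GFP-positive differentiation at or above the plate's own cutoff, the solvent-only control mean plus 3 SD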;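 further: cells exposed to compound for four days before flow analysis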
SKN-1 inh – blocks SKN-1 activity in C. elegans | C. elegans VP596 Pgst-4::GFP/RFP ratio, acrylamide-induced, 24 h | inhibition, % at 21.8 µM | 360,000 tested, 0.49% active | AID 624304;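 active means interference check ratio from 0.5 to 1.5 plus GFP to RFP signal ratio inhibition reaching or exceeding a fixed threshold, cut at about 30% in these data, passing the limit was not always enough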
Numbers without * were called inactive; i = inactive; ? = inconclusive; . = no result given; + = active, no number.

SMILES | CHRM1 antagonist | CHRM1 agonist | CHRM1 PAM | ATG4B inh | Myeloid diff MLP | SKN-1 inh
COc1ccc(NS(=O)(=O)c2ccc(NC(=S)NC(=O)C(C)C)cc2)cc1 | 2 | 19* | 4 | -2 | i | 20
Cc1cc(N(C)C)ccc1N=Nc1ccc(N)cc1 | -12 | -3 | 12 | -1 | i | 97*
CCOC(=O)N1CCN(C(=O)c2cnc(Nc3ccccc3OC)c3ccccc23)CC1 | 33* | -3 | -13 | -12 | i | 13
CC1CCN(C(=O)CSc2ccc(-c3ccccc3)nn2)CC1 | 7 | -5 | -2 | -5 | i | 3
COc1ccc(CCNc2ncnc3sc(C)cc23)cc1OC | 41* | 3 | -15 | 3 | i | -11
CCC1Oc2ccc(C)cc2N(CC(=O)N(Cc2ccc(C)o2)C2CC(C)(C)NC(C)(C)C2)C1=O (stereo not drawn) | 29* | -2 | -10 | -2 | i | -12
CCOC(=O)N1CCN(C(=S)Nc2ccccc2C(C)C)CC1 | 17 | 10 | -7 | -6 | i | 8
CC1CCCCN1CCCNC(=O)C1CCN(c2nc3ccccc3o2)CC1 (stereo not drawn) | 78* | -10 | -28 | -11 | i | 11
CCCc1cc(=O)[nH]c2nnc(SCC(=O)Nc3cccc(NC(C)=O)c3)n12 | 2 | 20* | 16 | -10 | i | 2
O=C(O)CN(CC(=O)O)CC(=O)O | -12 | -1 | 0 | 0 | + | 9
c1ccc(CN2CCN(C(c3ccccc3)c3ccccc3)CC2)cc1 | 44* | -9 | -25 | -4 | i | 0
CC(=O)c1cccc(S(=O)(=O)NCCCN2CCOCC2)c1 | -5 | -2 | 0 | -3 | i | 8
O=C(CCc1ccccn1)N1CCCC(Nc2ccc(F)cc2)C1 (stereo not drawn) | -5 | 0 | 4 | -2 | i | -2
COc1ccc(S(=O)(=O)NCC2CCCN(Cc3ccccc3Cl)C2)cc1 (stereo not drawn) | 51* | -6 | -24 | 6 | i | 2
CCn1c(SCC(=O)Nc2nc(C)c(C)s2)nnc1-c1cccnc1 | 0 | -9 | 6 | -2 | i | 10
CCOC(=O)C1=C(CC)Nc2ccccc2N/C1=N\S(=O)(=O)c1ccccc1OC | 1 | -7 | 2 | -2 | i | 4
Cc1ccc(S(=O)(=O)N/N=C/c2ccc(C#N)cc2)cc1 | 3 | -7 | 2 | -7 | i | 5
Cc1cc(OCC(=O)OC(C)C(=O)NC2CC2)c(C(C)C)cc1Cl (stereo not drawn) | -12 | -1 | 7 | . | i | 8
Cc1ccc(S(=O)(=O)N2C[C@H]3[C@H]4C(=O)N(c5ccccc5)C(=O)[C@H]4CC(=O)[C@H]3[C@@H]2c2cccc3ccccc23)cc1 | -36 | 2 | 17 | . | i | 36*
CCN(CC)CCN1c2ccccc2Sc2ccccc21 | 100* | -5 | -24 | 6 | i | 0
CCOc1ccc2c(CC)cc(=O)oc2c1OCC | 0 | 6 | 3 | 3 | i | 7
CCOc1ccc2c(c1)/C(=C(\C(Cl)=C(Cl)Cl)[N+](=O)[O-])N2 | -3 | 0 | -3 | 1 | + | -4
CCc1nc(SCC(=O)N2c3ccccc3CC2C)c2c(C)c(C)sc2n1 (stereo not drawn) | 19 | -6 | -12 | 83* | i | 5
CCOc1ccc(CNC(=O)Cn2ccc3cc(S(=O)(=O)N4CCCCCC4)ccc32)cc1 | 8 | 0 | 1 | 4 | ? | 3
CC(NC(=O)c1ccco1)C(=O)N1CCc2ccccc2C1 (stereo not drawn) | -12 | 0 | 11 | -1 | + | -1
SMILES | CHRM1 antagonist | CHRM1 agonist | CHRM1 PAM | ATG4B inh | Myeloid diff MLP | SKN-1 inh
Cc1ccc(NC(=O)CSc2nnnn2-c2ccc3c(c2)OCO3)cc1C | -3 | -1 | 7 | 1 | + | -47
CCCSc1nc(N2CCOCC2)c2c(c1C#N)CC(C)(C)SC2 | -11 | -3 | 1 | -4 | i | 38*
COC(=O)CCCCC(=O)OC | -16 | 5 | 18 | -2 | i | -20
O=c1c2cn(Cc3ccc(F)cc3)c3ccc(F)cc3c-2nn1Cc1ccc(F)cc1 | -11 | -4 | 7 | 10 | i | 4
O=[N+]([O-])c1ccc(Nc2ccccc2)c2nonc12 | -1 | 6 | -4 | 2 | i | 35*
CCN(CC)S(=O)(=O)c1cccc(-c2nnc(SCC(=O)c3cc(C)n(C4CC4)c3C)o2)c1 | -4 | -2 | 1 | -10 | i | 42*
CC[C@@H](C)[C@@H]1CN([C@@H](CN2CCC[C@H]2CN2C(N)=NC[C@H]2CC(C)C)C(C)C)C(=N)N1CCc1ccc(Cl)c(Cl)c1 | 32 | -11 | -27 | 9 | i | -23
COc1ccc2c(COC(=O)c3cccc(S(=O)(=O)NCC(C)C)c3)cc(=O)oc2c1 | 38* | -2 | -24 | -9 | i | -10
Cc1cccc(C)c1NC(=O)C(c1ccc(C#N)cc1)n1c(=O)c(-c2ccccc2)nc2ccccc21 (stereo not drawn) | . | . | . | . | i | 5
CCN(CC)CCCNC(=O)C1CCC(CNS(=O)(=O)c2c(C)cc(C)cc2C)CC1 (stereo not drawn) | 6 | -9 | -11 | -5 | i | 1
O=C(Nc1ccccc1)NC1CCCCCCC1 | -6 | -3 | 6 | 0 | i | 24
Cc1cccc(Nc2nc(-c3c(C)nc4ccccn34)cs2)c1 | 37* | -5 | -23 | -8 | i | 6
Cc1cc(C)c2oc(C(=O)N(Cc3cccs3)C3CCS(=O)(=O)C3)cc(=O)c2c1 (stereo not drawn) | -11 | -4 | 4 | -14 | i | -5
N/C(=N\OC(=O)/C=C/c1ccccc1)c1ccccc1 | -8 | -5 | 7 | 1 | i | 36*
CC(=O)c1ccc(N2CCN(S(=O)(=O)c3ccc4c(c3)CC(C)N4C(C)=O)CC2)cc1 (stereo not drawn) | 36* | 2 | -13 | -7 | i | 7
COc1ccc(OCc2cc(C(=O)NCCN3CCCC(O)C3)no2)c(Cl)c1 (stereo not drawn) | -6 | -5 | -5 | -11 | i | -3
Cn1nc(C(=O)NNC(=O)c2cccc(Cl)c2)c2ccccc2c1=O | -13 | 0 | 5 | -6 | i | 13
Clc1ccc(-c2cnc3n2CCCCC3)cc1 | 41* | -7 | -22 | 4 | i | 1
O=c1cc(CSc2n[nH]c(=O)n2C2CC2)c2ccc(O)cc2o1 | -8 | -3 | 3 | -3 | i | 5
Cc1cc(Cl)ccc1C(O)c1ncc(-c2ccccc2Cl)[nH]1 (stereo not drawn) | 3 | -4 | -4 | . | i | 0
C[C@H](CO)N1C[C@H](C)[C@@H](CN(C)S(=O)(=O)c2cccc(F)c2)OCc2cnnn2CCCC1=O | -9 | -1 | 2 | . | i | 0
CCc1ccc(CN2CCC(n3nccc3NC(=O)C3CCCC3)CC2)cc1 | -8 | 0 | 6 | -1 | i | 8
Cc1ccc(-c2cc(C(=O)N3N=C(C(F)F)CC3(O)C(F)F)c3ccccc3n2)cc1C (stereo not drawn) | 2 | 5 | 8 | 16 | i | 13

Screens from PubChem.
